About 11,000 (3.1%) of roughly 360,000 compounds were called active. This is one part of a sample in which actives are shown more often than they occur. Values without a mark were called inactive. Rule as the data show it: active = activity change below about -30%; inactive = the rest.
Molecular target: D(1A) dopamine receptor (Homo sapiens) (UniProt P21728)
Test: Antagonist of Human D 1 Dopamine Receptor: qHTS
Conditions: HEK293 TREx D1 cells, calcium flux, dopamine EC80; at 10 µM; stronger effect = lower value
How it was run: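 HEK293 T-REx cells expressing inducible, force-coupled D1 receptor; no-wash Ca dye, 30–90 min RT. Cmpd → 180 s read at 1 Hz → EC80 DA → 180 s read.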
% is scaled to controls: 0 for no effect and ±100 for the full control effect.

Chain of D(1A) dopamine receptor (Homo sapiens) (P21728 whole entry, looked up): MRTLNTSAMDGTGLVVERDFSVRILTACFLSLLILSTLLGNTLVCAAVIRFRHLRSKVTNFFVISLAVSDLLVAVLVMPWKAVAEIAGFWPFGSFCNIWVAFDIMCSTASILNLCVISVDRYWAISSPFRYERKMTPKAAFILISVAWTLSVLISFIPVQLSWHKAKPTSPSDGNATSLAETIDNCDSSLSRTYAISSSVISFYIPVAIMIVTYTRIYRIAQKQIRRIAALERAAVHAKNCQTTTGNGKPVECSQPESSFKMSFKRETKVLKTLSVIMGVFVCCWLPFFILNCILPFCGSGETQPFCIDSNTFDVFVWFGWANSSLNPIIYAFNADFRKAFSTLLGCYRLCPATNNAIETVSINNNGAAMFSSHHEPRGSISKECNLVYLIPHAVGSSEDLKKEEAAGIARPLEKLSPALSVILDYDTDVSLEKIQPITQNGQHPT

| SMILES | activity change, negative = inhibition |
| --- | --- |
| Cc1ccc2[nH]c3c(=O)n(CC(=O)NC(C)C)ncc3c2c1 | 5.41% |
| O=C1/C(=C/c2ccc(F)cc2)SC(=S)N1NS(=O)(=O)c1ccccc1 | -4.82% |
| COc1ccc(CNC(=O)COc2ccccc2C(=O)c2cnn(-c3ccccc3)c2)cc1OC | -32.7% (active) |
| CC(=O)N/N=C(\C)c1ccc(Br)cc1Br | 25.3% |
| O=C(CSc1nccn1Cc1ccc(Cl)cc1)NCc1ccccc1 | -34.5% (active) |
| Cc1ccc(CN2CCC(n3nccc3NC(=O)CCCc3ccccc3)CC2)o1 | 3.11% |
| O=C(c1ccc2c(c1)N(Cc1ccccc1)C(=O)c1ccccc1S2(=O)=O)N1CCC(Cc2ccccc2)CC1 | -25.2% |
| CN(C)CCCn1c(=O)n(Cc2ccccc2)c(=O)c2c3c(sc21)CCCCC3 | 3.11% |
| COc1ccc(OCC(=O)Nc2cccc(C(=O)OCc3cc(=O)n4nc(C)sc4n3)c2)cc1 | -3.25% |
| COc1ccccc1CNC(=O)C1CCN(c2nc3ccccc3o2)CC1 | 15.4% |
| COc1cc(OC)c(C(=O)NC2CC(C)(C)NC(C)(C)C2)cc1OC | -1.99% |
| CCCNC(=O)c1ccc(N2CCC3(CC2)CC(c2cccc(Br)c2)=NO3)c(NC(=O)c2ccco2)c1 | -2.71% |
| CN1CCN(CCNC(=O)Nc2ccc([N+](=O)[O-])cc2)CC1 | -6.04% |
| COC(=O)CCc1sc(Nc2ccc(Br)cc2)nc1-c1ccc(OC)cc1 | -33.1% (active) |
| Cc1cc(Cl)ccc1NC(=O)Cc1ccc(NC(=O)N2CCCCc3ccccc32)cc1 | -3.59% |
| Cc1ccc(C2CCN(C(=O)c3cnn(-c4ccccc4Cl)c3C3CCN(C(=O)OC(C)(C)C)CC3)C2)cc1 (stereo not given) | 6.31% |
| COc1cccc(NC(=O)CN(C)C(C)C(=O)Nc2ccc(C#N)cc2)c1 (stereo not given) | -40.7% (active) |
| Cc1nn(CC(=O)O)c(=O)c2cc3cc(F)ccc3n12 | 16.8% |
| O=C(Cn1c(=O)n(Cc2cccs2)c(=O)c2cccnc21)Nc1ccc(F)cc1 | 2.03% |
| CCOC(=O)C1CCCN(CC(=O)Nc2cc(C)c3c(=O)oc4ccccc4c3n2)C1 (stereo not given) | -9.54% |
| CCOCCCNC(=O)c1c(NC(=O)Cc2coc3c(C)c(C)ccc23)sc2c1CCC2 | 11.9% |
| Cc1ccc(Cl)cc1NC(=O)NC1COc2ccccc2C1 (stereo not given) | -23% |
| CCCCN(C)S(=O)(=O)c1ccc(C(=O)Nc2sc3c(c2C(N)=O)CC(C)(C)NC3(C)C)cc1 | 18.5% |

| SMILES | activity change, negative = inhibition |
| --- | --- |
| CCOc1ccc(NC(=O)Cn2cc(C(=O)c3ccc(C)cc3)c(=O)c3cc4c(cc32)OCCO4)cc1 | 4.79% |
| O=C(CCc1nc(CN2CCN(S(=O)(=O)c3ccc(F)cc3)CC2)no1)N1CCCCC1 | 11.3% |
| CCOc1ccc(Nc2nc3c(S(=O)(=O)c4cccc(Cl)c4)nnn3c3ccsc23)cc1 | -38.1% (active) |
| COc1ccc(NC(=O)C(c2ccccc2)N2Cc3ccccc3C2=O)cc1 (stereo not given) | -6.94% |
| COc1cccc(C2/C(=C(/O)c3ccncc3)C(=O)C(=O)N2CCCN(C)C)c1 (stereo not given) | -21.5% |
| O=C(NCC1CCCO1)c1ccc(S(=O)(=O)Nc2ccc(F)cc2)cc1 (stereo not given) | -8.93% |
| Cc1nn(CC(=O)NCCc2ccccc2)c(=O)c2c1sc1ccccc12 | -1.1% |
| CC(=O)c1ccc(N2CCN(C3C(=O)c4ccccc4N3C(C)=O)CC2)cc1 (stereo not given) | 3.13% |
| Cc1[nH]n(C)c(=O)c1N=Nc1ccc(S(C)(=O)=O)cc1 | -33.8% (active) |
| CC(=O)N1CCCc2ccc(NS(=O)(=O)c3ccc(F)cc3F)cc21 | 8.04% |
| COc1ccc(S(=O)(=O)c2c(Nc3ccc(C)cc3)sc(C(=O)c3ccc(C)cc3)c2N)cc1 | -13.4% |
| O=S(=O)(Nc1cc(S(=O)(=O)N2CCOCC2)ccc1N1CCCC1)c1cccs1 | -6.97% |
| S=c1[nH]nc(-c2ccco2)n1/N=C/c1ccc(Br)s1 | -38.6% (active) |
| CCCCCn1c(=O)[nH]c2cc(C(=O)Nc3cc(C)cc(C)c3)ccc2c1=O | -6.59% |
| CCc1cccc(-n2nnc(-c3nsc(NC(=O)c4ccc(C)cc4)n3)c2C)c1 | 16.6% |
| CC(C)CNc1ncnc2c1cnn2Cc1ccc(Cl)cc1 | 3% |
| O=C(Nc1cccc(Cl)c1)Nc1ccccc1NS(=O)(=O)c1cccs1 | -42.1% (active) |
| CCOC(=O)c1c(C)[nH]c(C)c1S(=O)(=O)N1CCCC(C(=O)NCc2ccccc2Cl)C1 (stereo not given) | -3.63% |
| COc1ccc(N(CC(=O)NC2CCCCCCC2)S(=O)(=O)c2c(C)nn(C)c2C)cc1 | -2.1% |
| CCCCN(CC)CCCNC(=O)c1nn(C)c2c1CS(=O)(=O)c1ccccc1-2 | 4.54% |
| O=C(CN1c2ccccc2S(=O)(=O)c2ccccc21)Nc1cccc(C(F)(F)F)c1 | -3.23% |
| CN(C)S(=O)(=O)N1CCN(c2ccc([N+](=O)[O-])cc2)CC1 | -43% (active) |

Reference: PubChem BioAssay AID504652 (National Center for Advancing Translational Sciences (NCATS), 2011)
